Structures are written as SMILES. Where “and” joins values, the source holds several entries; their conditions need not be identical. Equal entries are not always repeated. Among all 6,400 compounds or so, about 610 (9.5%) were called active. Rule as the data show it: active = activity change below about -70%; inconclusive = no clear call, values can overlap the other calls; inactive = above that. The entries come from a sample that favours actives as a whole. Some structures have more than one record in an assay (separate samples or runs), and their calls can disagree. Where a SMILES comes first, the peptide text is derived from it.

This experiment in a line: T. gondii ME49Luc in HeLa cells, luciferase assay, 72 h, no IFN-y (AID 1259421). The following applies: stronger effect = lower value, concentration not given here.
Regarding `CCN1C[C@]2(COC)CCC(OC)[C@@]34C5C[C@]6(O)[C@H](OC(=O)c7ccc(OC)cc7)C5[C@@](OC(C)=O)(C[C@H]6OC)[C@@H]([C@H](OC)C23)[C@@H]14` (stereo partly specified), the activity change, negative = inhibition was -1.07% (inactive).

Turning to `C[C@H]1CCC/C=C/[C@@H]2C[C@H](O)C[C@H]2[C@H](O)/C=C/C(=O)O1`, the activity change, negative = inhibition was -94.5% (active).

`CC(C)[C@]12O[C@H]1[C@@H]1O[C@]13[C@]1(O[C@H]1C[C@H]1C4=C(CC[C@@]13C)C(=O)OC4)[C@@H]2O`: the activity change, negative = inhibition is -86.5% (active).

In the case of `C[N+]1(C)CCc2cc3c(cc2[C@H]1C1OC(=O)c2c1ccc1c2OCO1)OCO3` (stereo partly specified), the activity change, negative = inhibition was 9.96% (inactive).

As to `O=C(N[C@H]1CN2CCC1CC2)c1cc2cccc(Cl)c2s1`, the activity change, negative = inhibition is 25.6% (inactive).

In the case of `Clc1ccc(C2=CCCC3CCC2N3)cn1` (stereo unspecified), the activity change, negative = inhibition is 12.4% (inactive) and -82.3% (active).

In the case of `CC[C@@]1(O)C(=O)OCc2c1cc1n(c2=O)Cc2cc3ccccc3nc2-1`, the activity change, negative = inhibition is -82.2% (active) and -91.4% (active).

With `C/C(=C/C=C/[C@@H](C)C(=O)O)[C@H]1CN[C@H](C(=O)O)[C@H]1CC(=O)O`, the activity change, negative = inhibition was 4.56% (inactive).

Turning to `CC(=O)N(C)c1cccc(-c2ccnc3c(C(=O)c4cccs4)cnn23)c1`, the activity change, negative = inhibition is 42.5% (inactive).

Take `C[C@@H]1CC[C@@]2(OC1)O[C@H]1C[C@H]3[C@@H]4CC=C5C[C@H](O[C@@H]6O[C@@H](CO)[C@@H](O[C@@H]7O[C@@H](C)[C@H](O)[C@@H](O)[C@@H]7O)[C@H](O)[C@H]6O[C@@H]6O[C@@H](C)[C@H](O)[C@@H](O)[C@H]6O)CC[C@]5(C)[C@@H]4CC[C@]3(C)[C@@H]1[C@H]2C`: the activity change, negative = inhibition is -18.3% (inactive).

On to `CCCCC/C=C\C/C=C\C/C=C\C/C=C\CCCC(=O)NCc1ccc(O)c(OC)c1`, for which the activity change, negative = inhibition is 8.17% (inactive).

For `CCCCC/C=C\C/C=C\C/C=C\C/C=C\CCCC(=O)Nc1ccc(O)cc1`, the activity change, negative = inhibition was -78.5% (active).

In the case of `Oc1ccc2c3c1OC1c4oc5ccccc5c4CC4(O)C(C2)N(CC2CC2)CCC314` (stereo unspecified), the activity change, negative = inhibition is -19.3% (inactive).

Consider `CS(=O)(=O)Nc1ccc(Cc2noc(-c3ccc4[nH]cc(CCN)c4c3)n2)cc1`, for which the activity change, negative = inhibition was 0.294% (inactive).

With `CCCCCOc1c(OC)ccc2cc(C(=O)NCc3ccc4c(c3)OCO4)c(=O)[nH]c12`, the activity change, negative = inhibition is 23.5% (inactive) and -61.7% (inactive).

Turning to `CC(C)[C@@]1(NC(=O)[C@@H]2CC3c4cccc5[nH]cc(c45)C[C@H]3N(C)C2)O[C@@]2(O)[C@@H]3CCCN3C(=O)[C@H](Cc3ccccc3)N2C1=O` (stereo partly specified), the activity change, negative = inhibition is -13.7% (inactive).

On to `CCCCCCCCCCCCCC(=O)O[C@@H]1[C@@H](C)[C@@]2(O)[C@@H](C=C(CO)C[C@]3(O)C(=O)C(C)=C[C@@H]23)[C@@H]2C(C)(C)[C@]12OC(C)=O`, for which the activity change, negative = inhibition is -85.6% (active) and -84.7% (active).

As for `NC(=O)C[S@@](=O)C(c1ccccc1)c1ccccc1`, the activity change, negative = inhibition is 3.02% (inactive).

Regarding `O=C(O)C(=O)CBr`, the activity change, negative = inhibition is -21.8% (inactive).

With `CC1CC(C)C(=O)C(C(O)CC2CC(=O)NC(=O)C2)C1` (stereo unspecified), the activity change, negative = inhibition is -83.8% (active).

For the molecule `C=C(C)[C@@H]1[C@H]2OC(=O)[C@H]1[C@]1(O)C[C@H]3O[C@]34C(=O)O[C@H]2[C@]14C`, the activity change, negative = inhibition was 2.63% (inactive).

Take `O=C1CCC2(O)C3Cc4ccc(O)c5c4C2(CCN3CC2CC2)C1O5` (stereo unspecified): the activity change, negative = inhibition is 10.3% (inactive).

Turning to `C=C[C@H]1CN2CC[C@H]1C[C@@H]2[C@@H](OC(=O)OCC)c1ccnc2ccc(OC)cc12`, the activity change, negative = inhibition is 7.12% (inactive) and 13% (inactive).

With `COC1C(O)CC(OC2C(O)CC(OC3C(O)CC(OC4CCC5(C)C(CCC6[C@@H]5CC(O)C5(C)C(C7=CC(=O)OC7)CCC65O)C4)OC3C)OC2C)OC1C` (stereo partly specified), the activity change, negative = inhibition was -82.4% (active).

In the case of `CNC(=O)Oc1ccccc1OC(C)C`, the activity change, negative = inhibition is 12.8% (inactive).

`CN(C)CCc1ccc(O)cc1`: the activity change, negative = inhibition was 15.3% (inactive) and 3.73% (inactive).

Regarding `CCN(CC)CCOC(=O)C(C)(c1ccccc1)c1ccccc1`, the activity change, negative = inhibition was 15.3% (inactive).

Regarding `CC(C)(O)C(=O)Nc1ccc([N+](=O)[O-])c(C(F)(F)F)c1`, the activity change, negative = inhibition is 5.88% (inactive).

With `CO[C@@H]1C(O)[C@H](O[C@H]2CC[C@@]3(C=O)[C@H](CC[C@@H]4[C@@H]3CC[C@]3(C)[C@@H](C5=CC(=O)OC5)CC[C@]43O)C2)OC(C)[C@@H]1O` (stereo partly specified), the activity change, negative = inhibition is -73.9% (active).

`c1cncc(C2CCCCN2)c1` (stereo unspecified): the activity change, negative = inhibition is 9.05% (inactive) and -25.4% (inactive).

With `CC(C)(C)c1cc(C=C(C#N)C#N)cc(C(C)(C)C)c1O`, the activity change, negative = inhibition was -90.8% (active) and -88.7% (active).

With `Cc1cccc(C(C)c2cnc[nH]2)c1C` (stereo unspecified), the activity change, negative = inhibition is 15.9% (inactive) and 24.6% (inactive).

As for `O=C(O)CCCOc1ccc(Cl)cc1Cl`, the activity change, negative = inhibition was 9.07% (inactive).

`Cc1nnc2ccc(-c3cccc(C(F)(F)F)c3)nn12`: the activity change, negative = inhibition is -56.7% (inactive) and -76.7% (active).

Turning to `C=C1[C@@H](C)[C@H]2[C@H](Cc3ccccc3)NC(=O)[C@]23OC(=O)/C=C\[C@H](O)CCC[C@@H](C)C/C=C/[C@H]3[C@@H]1O`, the activity change, negative = inhibition was -85.5% (active).

Turning to `Cc1nnc2n1-c1ccc(Cl)cc1C(c1ccccc1Cl)=NC2`, the activity change, negative = inhibition is 18.7% (inactive).

As to `CC(C)(C)c1cc(C=C(C#N)C#N)cc(Br)c1O`, the activity change, negative = inhibition was -39.2% (inactive).

As to `CC(CO)NC(=O)C1C=C2c3cccc4[nH]cc(c34)C[C@H]2N(C)C1` (stereo partly specified), the activity change, negative = inhibition is 15.2% (inactive) and -0.618% (inactive).

As to `CN1C(=O)C(O)N=C(c2ccccc2)c2cc(Cl)ccc21` (stereo unspecified), the activity change, negative = inhibition is 18.5% (inactive).

Regarding `C/C(=C\c1csc(C)n1)[C@H]1C[C@@H]2O[C@]2(C)CCC[C@H](C)[C@H](O)[C@@H](C)C(=O)C(C)(C)[C@H](O)CC(=O)O1`, the activity change, negative = inhibition was -73.6% (active).

Regarding `N#Cc1nn(-c2c(Cl)cc(C(F)(F)F)cc2Cl)c(N)c1S(=O)C(F)(F)F` (stereo unspecified), the activity change, negative = inhibition is 13.6% (inactive) and 5.34% (inactive).

As to `O=C1NCN(c2ccccc2)C12CCN(CC1COc3ccccc3O1)CC2` (stereo unspecified), the activity change, negative = inhibition was -3.91% (inactive) and 4.3% (inactive).

In the case of `CN(C)[C@@H]1C(=O)C(C(N)=O)C(=O)[C@@]2(O)C(=O)C3C(=O)c4c(O)cccc4[C@@](C)(O)C3[C@H](O)C12` (stereo partly specified), the activity change, negative = inhibition is -0.0524% (inactive).

With `CCCCCCCCCCCCC/C=C/[C@@H](O)[C@@H](N)COP(=O)(O)OCC[N+](C)(C)C`, the activity change, negative = inhibition is -1.29% (inactive).

As to `O=C1CCC[C@@H]2[C@@H]3CCCN4CCC[C@H](CN12)[C@@H]34`, the activity change, negative = inhibition was 15.2% (inactive).

With `O=C1NC(=O)c2c1c1c3ccccc3n3c1c1c2c2ccccc2n1C1CCC3O1`, the activity change, negative = inhibition was -71.9% (active).

Turning to `COc1ccc(OC)c(C(O)C(C)NC(C)(C)C)c1` (stereo unspecified), the activity change, negative = inhibition was 12% (inactive).

On to `C[C@]12CCC(=O)C=C1CC[C@@H]1[C@@H]2C(=O)C[C@]2(C)C(=O)CC[C@@H]12`, for which the activity change, negative = inhibition was 8.66% (inactive).

For the molecule `CC(C)CC(NC(=O)C(Cc1ccccc1)NC(=O)CNC(=O)[C@H](C)NC(=O)C(N)Cc1ccc(O)cc1)C(=O)N[C@H](CCCN=C(N)N)C(=O)O` (stereo partly specified), the activity change, negative = inhibition was 10.6% (inactive).

`C[C@H]1OC(O[C@H]2[C@@H](O)CC(O[C@H]3[C@@H](O)C[C@H](O[C@H]4CC[C@]5(C)C6CC[C@]7(C)[C@@H](C8=CC(=O)OC8)[C@@H](O)C[C@]7(O)[C@@H]6CC[C@@H]5C4)O[C@@H]3C)O[C@@H]2C)C[C@H](O)C1O` (stereo partly specified): the activity change, negative = inhibition is -71.3% (active).

As for `O=c1cccc2n1C[C@H]1CNCC2C1`, the activity change, negative = inhibition is 4.99% (inactive).

`c1ccc(CCCN2CCN(CCOC(c3ccccc3)c3ccccc3)CC2)cc1`: the activity change, negative = inhibition is -51.1% (inactive) and -1.58% (inactive).

Turning to `C[N@@+]1(CC2CC2)CC[C@]23c4c5ccc(O)c4O[C@H]2C(=O)CC[C@]3(O)[C@H]1C5`, the activity change, negative = inhibition was -5.91% (inactive).

As to `Cc1c(N2C(=O)[C@@H]3[C@H](O)CCN3C2=O)ccc(C#N)c1Cl`, the activity change, negative = inhibition is 8.89% (inactive).

Consider `C[C@]12CCC(=O)C=C1CCC1C2CC[C@@]2(C)C1CC[C@@H]2O` (stereo partly specified), for which the activity change, negative = inhibition is -78.3% (active) and -86.2% (active).

For the molecule `C#CCN1C(C)=C(C(=O)CCO)C(c2cccc(-n3oo3)c2)C(C(=O)OC)=C1C` (stereo unspecified), the activity change, negative = inhibition was 11.7% (inactive).

In the case of `O=C1NC(=S)NC(=O)C1C(=O)Nc1ccccc1`, the activity change, negative = inhibition was 57.2% (inactive).

Regarding `COC(=O)C=CC(=O)NC1CCC2(O)C3Cc4ccc(O)c5c4C2(CCN3CC2CC2)C1O5` (stereo unspecified), the activity change, negative = inhibition is 12.8% (inactive).

Regarding `Cc1ncc(CNC(=O)N(CCCl)[NH2+][O-])c(N)n1`, the activity change, negative = inhibition is 18.6% (inactive).

With `CC(C)(C)[C@]1(O)C[C@@H]2OC(=O)C[C@@]23C(=O)O[C@@H]2OC(=O)[C@H](O)C213` (stereo partly specified), the activity change, negative = inhibition was 7.37% (inactive).

Take `c1ccc2c(c1)[nH]c1cnccc12`: the activity change, negative = inhibition was -0.879% (inactive).

For the molecule `COc1cc2c3cc1Oc1c(OC)c(OC)cc4c1[C@@H](Cc1cccc(c1)Oc1ccc(c(O)c1)C[C@@H]3N(C)CC2)N(C)CC4`, the activity change, negative = inhibition was -11.3% (inactive).

With `Clc1ccc(C23CNCC2C3)cc1Cl` (stereo unspecified), the activity change, negative = inhibition is 6.45% (inactive).

`Cc1o[nH]c(=O)c1CC(N)C(=O)O` (stereo unspecified): the activity change, negative = inhibition was 3.8% (inactive).

Regarding `CCC1C(C)=NN=C(c2ccc(OC)c(OC)c2)c2cc(OC)c(OC)cc21` (stereo unspecified), the activity change, negative = inhibition was 6.78% (inactive).

For `O=C1c2ccccc2C(=O)c2ccccc21`, the activity change, negative = inhibition is -6.04% (inactive).

For the molecule `FC(F)(F)c1cccc(N2CCNCC2)c1`, the activity change, negative = inhibition is -1.94% (inactive).

As for `CCN(CC)CCOC1CCC2(C)C(=CCC3C4CCC(=O)C4(C)CCC32)C1` (stereo unspecified), the activity change, negative = inhibition was -5.47% (inactive).

Turning to `C[Se]C[C@H](N)C(=O)O`, the activity change, negative = inhibition was 10.4% (inactive).

As to `N[C@@H](Cc1ccc(O)cc1)C(=O)NCC(=O)NCC(=O)O` (H-Tyr-Gly-Gly-OH), the activity change, negative = inhibition is -5.06% (inactive).

Regarding `CCCC[N+]1(C)[C@@H]2CC(OC(=O)[C@@H](CO)c3ccccc3)C[C@H]1[C@@H]1O[C@@H]12` (stereo partly specified), the activity change, negative = inhibition is 2.27% (inactive).

For the molecule `C[C@]12C[C@H]3S[C@H]3C[C@@H]1CC[C@@H]1[C@@H]2CC[C@]2(C)[C@@H](O)CC[C@@H]12`, the activity change, negative = inhibition is -16.5% (inactive).

As to `N#Cc1ccccc1-c1cc(-c2ccccn2)cn(-c2ccccc2)c1=O`, the activity change, negative = inhibition is 3.7% (inactive).

For `C/C(=C\c1csc(C)n1)[C@H]1C[C@@H]2O[C@]2(C)CCC[C@H](C)[C@H](O)[C@@H](C)C(=O)C(C)(C)[C@@H](O)CC(=O)O1`, the activity change, negative = inhibition was -66.8% (inactive).

Take `CC(=O)C1CCC2C3CCC4CC(C)(O)CCC4(C)C3CCC12C` (stereo unspecified): the activity change, negative = inhibition is 13.6% (inactive).

Turning to `Cc1cc(OC(=O)N2CCCCC2)c(C(C)C)cc1[N+](C)(C)C`, the activity change, negative = inhibition is -5.32% (inactive).

The values above are taken from PubChem BioAssay AID1259421 (Broad Institute, 2018).
